From PubChem BioAssay AID449762 (Southern Research Specialized Biocontainment Screening …, 2010)
Hit rate of the full screen: of about 330,000 compounds, about 1,900 (0.58%) were called active. Another 4% or so got no clear call; they are omitted. Rule as the data show it: inconclusive = inhibition above about 70% without an active follow-up result; inactive = below that. Not all results are given here. Results with a measured potency or affinity are listed apart.

Test: M. tuberculosis growth inhibition, HTS (AID 449762);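 also: bacterial growth assessed after seven days of incubation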
Conditions: M. tuberculosis H37Rv growth inhibition, 7H9 media; at 25 µM; stronger effect = higher value
In the case of `O=C(CS(=O)(=O)Cc1ccccc1)Nc1ccc(Br)cc1F`, the inhibition is reported as -10.1% (inactive). In the case of `COn1c2c(c3c4no[n+]([O-])c4ccc31)CCCC2`, the inhibition is reported as 12.5% (inactive). In the case of `CCOC(=O)c1c(C)n(OC)c2ccc3c(no[n+]3[O-])c12`, the inhibition is reported as -8.43% (inactive). For `Cc1ccc2[nH]c(=O)c(CN(CC3CCCO3)C(=O)c3ccncc3)cc2c1` (stereo not given), the inhibition was 4.74% (inactive). For `CN1CCc2c(C#N)c(N3CCCCC3)nc(NCc3ccccc3)c2C1`, the inhibition was 8.6% (inactive). With `CCCCCNc1nc(NCCCO)c(C#N)c2c1CN(C)CC2` the inhibition was 1.69% (inactive). In the case of `CC(=O)NC(C)(CC(=O)c1ccccc1)c1ccccc1` (stereo not given), the inhibition is reported as -8.86% (inactive). With `S=C(NCCCN1CCOCC1)N(Cc1ccccc1)Cc1ccccc1` the inhibition was -1.92% (inactive). In the case of `Cc1ccccc1Nc1nn2c(=O)c3ccccc3nc2s1`, the inhibition is reported as 4.93% (inactive). With `C=CCSc1nn2c(=O)c3ccccc3nc2s1` the inhibition was 66.1% (inactive). For `Cc1nc(SCC(C)C)[nH]c(=O)c1Cc1ccccc1`, the inhibition was -4.67% (inactive). With `O=C(OCc1nnc(-c2ccccc2)o1)c1ccc([N+](=O)[O-])s1` the inhibition was 63.8% (inactive). With `O=C(OCc1nnc(-c2ccccc2)o1)c1ccccc1` the inhibition was 3.86% (inactive). For `COc1ccc(OC)c(NC2=NCCCS2)c1`, the inhibition was -1.69% (inactive). In the case of `COc1ccc(C(CNC(=O)C(=O)NC2CCCCC2)N2CCN(C)CC2)cc1` (stereo not given), the inhibition is reported as -12.6% (inactive). In the case of `COc1ccc(OC)c(N2Cc3ccccc3C2)c1`, the inhibition is reported as 3.42% (inactive). With `COc1ccccc1NC(=O)Nc1nc(CC(=O)NCc2c(F)cccc2F)cs1` the inhibition was 29.2% (inactive). With `COc1ccccc1CC(=O)N1CCN(c2ccccc2F)CC1` the inhibition was 3% (inactive). With `O=C(Nc1cccc(S(=O)(=O)N2CCOCC2)c1)c1cc(=O)[nH]c2ccccc12` the inhibition was -2.49% (inactive). For `CN(C)Cc1nc2ccccc2c(=O)n1CC#N`, the inhibition was -2.77% (inactive). In the case of `N#CCn1c(Cc2ccccc2)nc2ccccc2c1=O`, the inhibition is reported as -1.48% (inactive). With `CCOCCc1nnc(NC(=O)CS(=O)(=O)c2ccc(C)cc2)s1` the inhibition was -7.28% (inactive). In the case of `COc1ccccc1CN1CCC(n2nccc2NC(=O)CCCc2ccccc2)CC1`, the inhibition is reported as 3.32% (inactive). In the case of `CCOC(=O)C1=C(CSc2nc3c(cc2C#N)CN(C)CC3)OC(N)=C(C#N)C1c1ccc(Cl)cc1` (stereo not given), the inhibition is reported as -0.9% (inactive). In the case of `COc1ccc(C(CC(=O)NCCCN2CCOCC2)NS(=O)(=O)c2ccc(C)cc2)cc1` (stereo not given), the inhibition is reported as -3.32% (inactive). With `CCCc1ccc(NC(=O)C2CCCN(c3cnccn3)C2)cc1` (stereo not given) the inhibition was 3.51% (inactive). For `Cc1ccc(NC(=O)C2CCN(c3cnccn3)CC2)cc1`, the inhibition was -0.63% (inactive). In the case of `COc1ccc(NC(=O)C2CCCN2S(=O)(=O)c2ccc3c(c2)CCC(=O)N3)cc1` (stereo not given), the inhibition is reported as -21% (inactive). With `CCCn1c(CCc2ccccc2)nnc1SCC(=O)N1CCCC1` the inhibition was -5.53% (inactive). In the case of `C[C@]12CCC(=O)C=C1CC[C@@H]1C2[C@H](O)C[C@]2(C)C(=O)CCC12` (stereo not given in full), the inhibition is reported as 2.16% (inactive). In the case of `Cc1nnc(NC(=O)c2cc(-c3ccncc3)nc3c(C)cccc23)s1`, the inhibition is reported as 9.24% (inactive). For `Cc1cc(NC(=O)c2cc(-c3cccnc3)nc3c(C)c(C)ccc23)no1`, the inhibition was 2.95% (inactive). With `CCN(CC)S(=O)(=O)c1cccc(-c2n[nH]c(=S)n2CC(C)C)c1` the inhibition was 4.49% (inactive). In the case of `COC(=O)N(NC(=O)C(O)(CCC(C)C)CCC(C)C)c1ccccc1`, the inhibition is reported as 2.67% (inactive). In the case of `CCOC(OCC)P(=O)(C(C)C)C(C)C`, the inhibition is reported as -4.61% (inactive). For `Cc1ccc(-c2nnc3c(C(F)(F)F)nc4ccccc4n23)cc1`, the inhibition was 0.23% (inactive). With `Cc1cc(-c2cc(-c3ccc(Cl)cc3)on2)nc(NC2CCCC2)n1` the inhibition was 31.4% (inactive). In the case of `CC(C)c1cc(-c2cc(-c3ccccc3)on2)nc(NC2CCCC2)n1`, the inhibition is reported as 5.62% (inactive). In the case of `CCCCN(C)C(=O)CC(NS(=O)(=O)c1ccc(NC(C)=O)cc1)C(C)C` (stereo not given), the inhibition is reported as 0.04% (inactive). With `Cc1ccc(-n2nnnc2CNC(=O)c2ccc(Br)o2)cc1C` the inhibition was 11.2% (inactive). For `O=C(NCc1nnnn1-c1ccc(Cl)cc1)c1ccc(Br)o1`, the inhibition was -0.54% (inactive). In the case of `O=C(O)C1C2C=CC(C2)C1C(=O)NCc1ccc(Cl)cc1Cl` (stereo not given), the inhibition is reported as 7.08% (inactive). With `Oc1ccccc1-c1cc(C(F)(F)C(F)F)nc(-c2ccccc2)n1` the inhibition was 12.1% (inactive). With `Oc1ccccc1-c1cc(C(F)(F)F)nc(-c2ccccc2)n1` the inhibition was 6.24% (inactive). In the case of `Cc1cc(C)nc(/N=C(\N)Nc2cc([N+](=O)[O-])ccc2C)n1`, the inhibition is reported as 1.78% (inactive). In the case of `COc1ccc(C)cc1N/C(N)=N/c1nc(C)cc(C)n1`, the inhibition is reported as 5.92% (inactive). For `CC(=O)N/C(=C\c1ccccc1)C(=O)OCC(=O)NC(C)C12CC3CC(CC(C3)C1)C2` (stereo not given), the inhibition was 10.4% (inactive). With `O=C(CCC(=O)OCc1ccc([N+](=O)[O-])cc1)Nc1ccccc1Cl` the inhibition was -11.9% (inactive). In the case of `CC(C)(C)NC(=O)C(=O)NNC(=O)c1ccccc1`, the inhibition is reported as -5.28% (inactive). With `CC(C)(C)c1ccc(C(=O)NNC(=O)c2ccc(Cl)cc2)cc1` the inhibition was -6.43% (inactive). For `Cc1cc(C)c(S(=O)(=O)c2cc(F)ccc2C)c(Cl)n1`, the inhibition was 6.18% (inactive). In the case of `Cc1cc(/C([O-])=C(/C(=S)Nc2ccc(F)cc2)[n+]2ccccc2)c(C)n1-c1ccc(F)cc1`, the inhibition is reported as -9.36% (inactive). With `Cc1cc(/C([O-])=C(/C(=S)Nc2ccccc2)[n+]2ccccc2)c(C)n1-c1ccccc1` the inhibition was 38.1% (inactive). In the case of `CC(CC(=O)N1CCN(S(=O)(=O)c2ccc(Cl)cc2)CC1)n1cncn1` (stereo not given), the inhibition is reported as 7.22% (inactive). With `Cc1cc2nncn2c(Cc2ccccc2)n1` the inhibition was -5.06% (inactive). For `CCCNC(=O)c1onc(CSc2ccccc2)c1C(=O)NCCC`, the inhibition was 3.78% (inactive). In the case of `CCc1cc2c(=O)n(CC(C)C)cnc2s1`, the inhibition is reported as 13.2% (inactive). With `CCc1cc2c(=O)n(CC(=O)NC3CCCCC3)cnc2s1` the inhibition was -19.5% (inactive). In the case of `Cc1sc2ncn(CC(=O)N(CC(=O)NC3CCCC3)Cc3cccs3)c(=O)c2c1C`, the inhibition is reported as -6.3% (inactive). With `O=C(CCc1nc(-c2ccccc2F)no1)NCCc1ccccc1Cl` the inhibition was -5.37% (inactive). With `CC(=O)Oc1ccc(C(=O)Nc2cccc(C(=O)c3ccc(C)c(C)c3)c2)cc1` the inhibition was 6.87% (inactive). For `O=C(N/N=C/c1ccc(O)cc1)c1cc[n+](Cc2ccccc2)cc1`, the inhibition was -5.45% (inactive). With `O=C(C[n+]1cccc(C(=O)N/N=C/c2ccc(Br)cc2)c1)c1ccccc1` the inhibition was -3.73% (inactive). With `Cn1c(=O)n(C)c2cc([N+](=O)[O-])c(N3CCN(S(=O)(=O)c4ccc(C(C)(C)C)cc4)CC3)cc21` the inhibition was -9.94% (inactive). For `CCN1CCN(c2oc(COc3ccc(Cl)cc3)nc2C#N)CC1`, the inhibition was 8.42% (inactive). For `Cc1ccc(OCc2nc(C#N)c(N3CCN(Cc4ccccc4)CC3)o2)cc1`, the inhibition was -9.38% (inactive). In the case of `CCCc1nc2oc3c(NCc4ccccn4)ncnc3c2c2c1COC(C)(C)C2`, the inhibition is reported as -3.19% (inactive). In the case of `CCOc1ccc(N2CC(C(=O)N3CCCCCC3)CC2=O)cc1` (stereo not given), the inhibition is reported as -1.61% (inactive). In the case of `COc1ccc(NC(=O)CSc2nnc3ccc(-c4ccccn4)nn23)c(OC)c1`, the inhibition is reported as -1.07% (inactive). In the case of `CNCc1ccccc1OCC(=O)Nc1ccccc1`, the inhibition is reported as -16.8% (inactive). In the case of `CC(C)(CO)NCc1ccccc1OCC(=O)Nc1ccccc1`, the inhibition is reported as -10.3% (inactive). With `CCc1cc2c(SCC(=O)c3cccs3)ncnc2s1` the inhibition was -6.51% (inactive). In the case of `CCNCC(=O)N1c2ccccc2CCc2ccc(NC(=O)OCC)cc21`, the inhibition is reported as 8.22% (inactive). In the case of `CCNCC(=O)N1c2ccccc2CCc2ccc(NC(C)=O)cc21`, the inhibition is reported as -1.99% (inactive). For `Cc1ccc(Oc2ccc(Oc3ccc(C)cc3)nn2)cc1`, the inhibition was 1.77% (inactive). In the case of `O=C(CN1CCN(S(=O)(=O)c2ccccc2)CC1)N1CCCCC1`, the inhibition is reported as -3.13% (inactive). For `CN(C)CCCn1c(NCc2ccc3c(c2)OCO3)nc2ccccc21`, the inhibition was -3.55% (inactive). With `CCCn1c(NCc2ccc3c(c2)OCO3)nc2ccccc21` the inhibition was 13.3% (inactive). With `CNC(=O)c1c(NC(=O)c2ccco2)sc2c1CCC2` the inhibition was 8.18% (inactive). With `O=C(CCNS(=O)(=O)c1ccccc1)NNC(=O)COc1ccccc1F` the inhibition was 0.68% (inactive). For `CCCOC(=O)c1cccc(NC(=O)COc2ccc([N+](=O)[O-])cc2)c1`, the inhibition was 66.4% (inactive). With `CC(=O)C(C)Oc1ccc(Cc2ncc(C(F)(F)F)cc2Cl)cc1` (stereo not given) the inhibition was 10.2% (inactive). In the case of `NC(=O)COc1ccc(Cc2ncc(C(F)(F)F)cc2Cl)cc1`, the inhibition is reported as 5.51% (inactive). For `C=CCn1c(SCC(=O)c2c(N)n(C)c(=O)n(C)c2=O)nnc1-c1ccoc1C`, the inhibition was 2.92% (inactive). For `CC(Sc1nnc(-c2cccnc2)n1N)C(=O)N1CCOCC1` (stereo not given), the inhibition was -0.03% (inactive). In the case of `COc1cc(C(=O)NCCC(=O)NCCN2CCCCCC2)cc(OC)c1OC`, the inhibition is reported as -5.5% (inactive). With `CCCNS(=O)(=O)c1ccc(OCC(=O)NCCC2=CCCCC2)cc1` the inhibition was -5.92% (inactive). For `COC(=O)COc1ccc(S(=O)(=O)NCCC2=CCCCC2)cc1`, the inhibition was 59.1% (inactive). With `CC1CC(NS(=O)(=O)c2cc3c4c(c2)CCN4C(=O)CC3)CC(C)(C)C1` (stereo not given) the inhibition was 12.2% (inactive). For `Cc1ccc(-n2cc(-c3ccccc3)c3c(=O)[nH]cnc32)cc1`, the inhibition was 8.81% (inactive). With `O=c1[nH]cnc2c1c(-c1ccccc1)cn2-c1ccccc1` the inhibition was 5.31% (inactive). For `COc1ccc(CCNC(=O)c2[nH]c(C)c(C(C)=O)c2C)cc1OC`, the inhibition was -6.23% (inactive). For `O=C(/C=C/c1ccco1)Nc1ccc(-c2nc3ccccc3[nH]2)cc1`, the inhibition was -5.99% (inactive). With `Cc1ccc(-c2nc3ccccc3[nH]2)cc1NC(=O)/C=C/c1ccco1` the inhibition was 7.41% (inactive). In the case of `COC(=O)c1nnn(-c2nonc2N)c1CSc1ccccn1`, the inhibition is reported as -4.14% (inactive).
